Binding signal data for one sequence are collected here from article PMC7862700, “An all-to-all approach to the identification of sequence-specific readers for epigenetic DNA modifications on cytosine”.

What all share (experiment): DAPPL (digital affinity profiling via proximity ligation, sequencing); 10 mM Tris-HCl pH 7.5, 50 mM NaCl, 1 mM DTT, 4% glycerol, room temperature, 30 min; GST-TFs on glutathione beads, 16-mer random dsDNA library, 0.1% formaldehyde crosslink after washing; high values mean tight binding
One assay deals with T1, FEV (Homo sapiens, UniProt Q99581 1-238).
T1 sequence: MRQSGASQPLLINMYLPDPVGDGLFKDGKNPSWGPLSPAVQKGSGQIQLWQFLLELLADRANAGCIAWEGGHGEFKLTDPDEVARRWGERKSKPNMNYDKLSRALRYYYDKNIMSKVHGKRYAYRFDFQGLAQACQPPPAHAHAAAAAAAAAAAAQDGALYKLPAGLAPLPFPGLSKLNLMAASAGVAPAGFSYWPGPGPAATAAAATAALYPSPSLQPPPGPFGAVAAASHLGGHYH
Conditions: protein: recombinant; tags: N-terminal GST; dsDNA, one strand shown. The procedure, abridged: (§1)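 Binding signal is given per hexamer as its read frequency for a factor divided by its frequency in the tag-only sample. GST-fused human transcription factors were expressed in yeast, captured on glutathione beads, barcoded with DNA and pooled with that sample, then incubated with 200 nmole of a 16-mer random double-stranded DNA library in Tris/NaCl/DTT/glycerol buffer for 30 min at room temperature. The pools were then washed, crosslinked, proximity-ligated, amplified by PCR and sequenced on an Illumina NextSeq500.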

Another assay deals with ETV5 (Homo sapiens, UniProt P41161 1-510). To be noted: protein: recombinant; tags: N-terminal GST; dsDNA, one strand shown. The procedure, abridged:
as §1

Another assay concerns the target HSF1 (Homo sapiens, UniProt Q00613 1-529). Conditions: protein: recombinant; tags: N-terminal GST; chain copies: 3; dsDNA, one strand shown. The method, boiled down: as §1
The next assay addresses T2, SPIC (Homo sapiens, UniProt Q8N5J4 1-248).
T2 sequence: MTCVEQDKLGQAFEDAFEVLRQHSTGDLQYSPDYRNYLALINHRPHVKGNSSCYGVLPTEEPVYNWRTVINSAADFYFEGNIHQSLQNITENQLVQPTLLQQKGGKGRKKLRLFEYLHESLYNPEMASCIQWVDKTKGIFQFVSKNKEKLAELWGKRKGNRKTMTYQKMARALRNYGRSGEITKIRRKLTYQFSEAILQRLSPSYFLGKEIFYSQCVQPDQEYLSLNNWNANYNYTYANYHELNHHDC
Conditions: protein: recombinant; tags: N-terminal GST; dsDNA, one strand shown. The procedure, abridged: as §1

The next assay deals with ELF4 (Homo sapiens, UniProt Q99607 1-663). To be noted: protein: recombinant; tags: N-terminal GST; dsDNA, one strand shown. The method, boiled down:
as §1

A further assay addresses T3, ELK4 (Homo sapiens, UniProt P28324-2 1-405).
T3 sequence: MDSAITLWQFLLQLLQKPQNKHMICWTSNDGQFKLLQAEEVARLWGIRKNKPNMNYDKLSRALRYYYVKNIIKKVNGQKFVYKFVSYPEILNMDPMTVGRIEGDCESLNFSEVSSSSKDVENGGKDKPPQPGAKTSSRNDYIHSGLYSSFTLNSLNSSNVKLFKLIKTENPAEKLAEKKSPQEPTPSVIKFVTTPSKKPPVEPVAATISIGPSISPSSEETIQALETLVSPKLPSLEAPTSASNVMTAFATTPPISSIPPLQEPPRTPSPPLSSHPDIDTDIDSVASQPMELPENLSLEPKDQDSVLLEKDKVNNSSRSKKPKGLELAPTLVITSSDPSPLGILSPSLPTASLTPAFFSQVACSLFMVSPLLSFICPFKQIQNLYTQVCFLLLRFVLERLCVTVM
Conditions: protein: recombinant; tags: N-terminal GST; dsDNA, one strand shown. The procedure, abridged: as §1

The target of the next assay is T4, ETV2 (Homo sapiens, UniProt O00321 1-342).
T4 sequence: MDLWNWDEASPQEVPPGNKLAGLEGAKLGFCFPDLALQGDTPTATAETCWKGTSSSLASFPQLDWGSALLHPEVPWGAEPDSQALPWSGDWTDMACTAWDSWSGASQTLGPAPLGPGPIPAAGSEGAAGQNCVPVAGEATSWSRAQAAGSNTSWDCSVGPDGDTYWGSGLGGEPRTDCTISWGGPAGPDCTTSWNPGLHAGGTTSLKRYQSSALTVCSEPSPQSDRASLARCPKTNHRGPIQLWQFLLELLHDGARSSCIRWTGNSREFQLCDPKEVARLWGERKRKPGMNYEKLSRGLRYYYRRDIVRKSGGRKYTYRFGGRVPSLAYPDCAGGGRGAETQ
To be noted: protein: recombinant; tags: N-terminal GST; dsDNA, one strand shown. The procedure, abridged: as §1

The target of a further assay is T5, ELF3 (Homo sapiens, UniProt P78545 1-371).
T5 sequence: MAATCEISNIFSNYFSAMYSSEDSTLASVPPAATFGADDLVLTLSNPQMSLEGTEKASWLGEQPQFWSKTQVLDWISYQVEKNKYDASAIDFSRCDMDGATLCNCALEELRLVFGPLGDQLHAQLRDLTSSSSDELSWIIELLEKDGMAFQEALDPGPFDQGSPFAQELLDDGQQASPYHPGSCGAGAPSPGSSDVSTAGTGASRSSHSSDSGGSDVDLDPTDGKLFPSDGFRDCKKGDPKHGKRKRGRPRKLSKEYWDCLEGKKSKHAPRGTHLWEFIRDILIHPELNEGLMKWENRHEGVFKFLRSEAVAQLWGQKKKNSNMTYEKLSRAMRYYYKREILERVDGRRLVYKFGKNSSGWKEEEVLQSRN
To be noted: protein: recombinant; tags: N-terminal GST; dsDNA, one strand shown. The method, boiled down:
as §1

The target of another assay is CRX (Homo sapiens, UniProt O43186 1-299). Conditions: protein: recombinant; tags: N-terminal GST; dsDNA, one strand shown. The procedure, abridged: as §1
A further assay concerns the target ETV1 (Homo sapiens, UniProt P50549 1-477). To be noted: protein: recombinant; tags: N-terminal GST; dsDNA, one strand shown. The method, boiled down: as §1
For another assay, the target named is T6, ERF (Homo sapiens, UniProt P50548 1-548).
T6 sequence: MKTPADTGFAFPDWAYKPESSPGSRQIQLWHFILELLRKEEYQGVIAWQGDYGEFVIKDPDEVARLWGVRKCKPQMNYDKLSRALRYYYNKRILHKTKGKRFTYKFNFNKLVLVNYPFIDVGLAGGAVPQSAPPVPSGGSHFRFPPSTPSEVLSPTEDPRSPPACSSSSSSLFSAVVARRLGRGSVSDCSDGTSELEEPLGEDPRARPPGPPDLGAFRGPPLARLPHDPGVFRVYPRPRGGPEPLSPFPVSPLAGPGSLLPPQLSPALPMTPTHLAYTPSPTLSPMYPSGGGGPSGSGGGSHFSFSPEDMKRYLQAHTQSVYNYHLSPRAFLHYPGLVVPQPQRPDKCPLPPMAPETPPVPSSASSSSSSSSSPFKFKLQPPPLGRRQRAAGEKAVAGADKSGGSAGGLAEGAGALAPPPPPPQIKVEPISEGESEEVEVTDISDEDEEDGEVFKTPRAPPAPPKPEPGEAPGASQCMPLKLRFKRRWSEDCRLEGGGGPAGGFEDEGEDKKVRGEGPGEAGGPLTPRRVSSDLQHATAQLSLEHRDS
Conditions: protein: recombinant; tags: N-terminal GST; dsDNA, one strand shown. The method, boiled down:
as §1

The target of the next assay is T7, ETV3L (Homo sapiens, UniProt Q6ZN32 1-361).
T7 sequence: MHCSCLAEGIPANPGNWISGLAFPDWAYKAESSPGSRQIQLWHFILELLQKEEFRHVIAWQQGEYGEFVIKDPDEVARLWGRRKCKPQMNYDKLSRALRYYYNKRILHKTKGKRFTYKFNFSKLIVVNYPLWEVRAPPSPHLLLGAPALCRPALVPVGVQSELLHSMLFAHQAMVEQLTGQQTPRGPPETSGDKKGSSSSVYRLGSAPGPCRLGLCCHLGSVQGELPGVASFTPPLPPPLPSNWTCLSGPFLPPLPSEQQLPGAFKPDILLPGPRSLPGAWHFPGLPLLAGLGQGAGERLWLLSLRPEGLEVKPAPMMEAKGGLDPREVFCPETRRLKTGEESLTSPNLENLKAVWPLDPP
Conditions: protein: recombinant; tags: N-terminal GST; dsDNA, one strand shown. The procedure, abridged: as §1

The target in another assay is T8, ETS2 (Homo sapiens, UniProt P15036 1-469).
T8 sequence: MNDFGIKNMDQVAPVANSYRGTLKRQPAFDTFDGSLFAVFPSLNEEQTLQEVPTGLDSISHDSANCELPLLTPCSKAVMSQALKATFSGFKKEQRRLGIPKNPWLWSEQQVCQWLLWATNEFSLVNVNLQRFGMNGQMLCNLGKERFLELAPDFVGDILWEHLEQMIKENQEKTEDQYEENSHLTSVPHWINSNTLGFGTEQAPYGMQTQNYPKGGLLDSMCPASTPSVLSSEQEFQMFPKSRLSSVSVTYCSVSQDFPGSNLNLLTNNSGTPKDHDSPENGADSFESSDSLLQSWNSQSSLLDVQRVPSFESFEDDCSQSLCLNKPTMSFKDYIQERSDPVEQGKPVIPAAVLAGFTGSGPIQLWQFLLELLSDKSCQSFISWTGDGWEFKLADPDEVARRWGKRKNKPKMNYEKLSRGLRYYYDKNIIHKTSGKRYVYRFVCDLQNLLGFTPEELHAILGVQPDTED
To be noted: protein: recombinant; tags: N-terminal GST; dsDNA, one strand shown. The method, boiled down: as §1

For the next assay, the target named is T9, SPDEF (Homo sapiens, UniProt O95238 1-335).
T9 sequence: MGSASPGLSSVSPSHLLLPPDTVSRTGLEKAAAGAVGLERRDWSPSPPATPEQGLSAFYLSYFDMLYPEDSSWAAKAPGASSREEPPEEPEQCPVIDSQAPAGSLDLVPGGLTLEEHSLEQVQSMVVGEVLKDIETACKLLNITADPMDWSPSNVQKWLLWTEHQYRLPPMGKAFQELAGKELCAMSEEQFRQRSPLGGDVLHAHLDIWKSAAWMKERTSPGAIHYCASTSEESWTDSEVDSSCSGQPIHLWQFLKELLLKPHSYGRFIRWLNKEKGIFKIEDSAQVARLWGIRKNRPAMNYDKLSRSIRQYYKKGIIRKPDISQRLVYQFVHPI
Conditions: protein: recombinant; tags: N-terminal GST; dsDNA, one strand shown. The method, boiled down:
as §1

The target in a further assay is T10, ETV7 (Homo sapiens, UniProt Q9Y603 1-341).
T10 sequence: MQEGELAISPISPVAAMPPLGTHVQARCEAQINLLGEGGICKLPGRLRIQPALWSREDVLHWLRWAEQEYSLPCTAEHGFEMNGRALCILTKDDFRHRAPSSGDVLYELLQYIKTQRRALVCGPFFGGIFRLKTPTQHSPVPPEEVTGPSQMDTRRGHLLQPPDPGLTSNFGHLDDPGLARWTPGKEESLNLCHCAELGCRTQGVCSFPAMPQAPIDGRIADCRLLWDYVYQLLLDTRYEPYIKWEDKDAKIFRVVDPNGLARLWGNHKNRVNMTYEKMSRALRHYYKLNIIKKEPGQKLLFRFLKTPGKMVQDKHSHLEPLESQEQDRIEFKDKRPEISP
Conditions: protein: recombinant; tags: N-terminal GST; dsDNA, one strand shown. The method, boiled down:
as §1

In a further assay the target is T11, ELF5 (Homo sapiens, UniProt Q9UKW6-2 1-255).
T11 sequence: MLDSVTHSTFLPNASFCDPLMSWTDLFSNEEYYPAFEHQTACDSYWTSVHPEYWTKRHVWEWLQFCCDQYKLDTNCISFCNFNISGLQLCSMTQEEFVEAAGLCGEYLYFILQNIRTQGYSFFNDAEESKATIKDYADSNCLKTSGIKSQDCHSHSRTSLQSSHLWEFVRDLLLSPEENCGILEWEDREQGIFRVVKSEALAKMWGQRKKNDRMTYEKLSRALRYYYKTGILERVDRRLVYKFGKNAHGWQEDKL
To be noted: protein: recombinant; tags: N-terminal GST; dsDNA, one strand shown. The method, boiled down:
as §1

A further assay addresses T12, ETV3 (Homo sapiens, UniProt P41162-2 1-143).
T12 sequence: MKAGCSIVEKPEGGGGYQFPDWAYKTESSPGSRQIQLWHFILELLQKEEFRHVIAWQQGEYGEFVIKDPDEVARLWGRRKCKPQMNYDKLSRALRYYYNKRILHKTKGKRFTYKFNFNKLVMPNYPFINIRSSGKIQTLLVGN
Conditions: protein: recombinant; tags: N-terminal GST; dsDNA, one strand shown. The procedure, abridged:
as §1

The next assay has as its target ETV6 (Homo sapiens, UniProt P41212 1-452). To be noted: protein: recombinant; tags: N-terminal GST; dsDNA, one strand shown. The procedure, abridged:
as §1

Sequence of ETV1 (P50549 whole entry): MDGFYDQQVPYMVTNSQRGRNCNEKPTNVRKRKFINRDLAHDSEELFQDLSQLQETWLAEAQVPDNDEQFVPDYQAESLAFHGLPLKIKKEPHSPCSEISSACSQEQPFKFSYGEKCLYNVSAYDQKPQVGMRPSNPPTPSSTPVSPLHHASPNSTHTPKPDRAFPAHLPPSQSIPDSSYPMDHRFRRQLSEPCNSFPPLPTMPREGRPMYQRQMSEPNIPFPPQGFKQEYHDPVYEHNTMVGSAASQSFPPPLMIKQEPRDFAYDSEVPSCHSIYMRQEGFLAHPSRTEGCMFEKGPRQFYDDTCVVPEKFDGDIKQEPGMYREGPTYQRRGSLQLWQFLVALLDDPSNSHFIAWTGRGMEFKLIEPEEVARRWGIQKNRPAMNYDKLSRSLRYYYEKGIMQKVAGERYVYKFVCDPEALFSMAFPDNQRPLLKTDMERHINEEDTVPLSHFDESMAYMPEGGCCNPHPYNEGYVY
Sequence of HSF1 (Q00613 whole entry): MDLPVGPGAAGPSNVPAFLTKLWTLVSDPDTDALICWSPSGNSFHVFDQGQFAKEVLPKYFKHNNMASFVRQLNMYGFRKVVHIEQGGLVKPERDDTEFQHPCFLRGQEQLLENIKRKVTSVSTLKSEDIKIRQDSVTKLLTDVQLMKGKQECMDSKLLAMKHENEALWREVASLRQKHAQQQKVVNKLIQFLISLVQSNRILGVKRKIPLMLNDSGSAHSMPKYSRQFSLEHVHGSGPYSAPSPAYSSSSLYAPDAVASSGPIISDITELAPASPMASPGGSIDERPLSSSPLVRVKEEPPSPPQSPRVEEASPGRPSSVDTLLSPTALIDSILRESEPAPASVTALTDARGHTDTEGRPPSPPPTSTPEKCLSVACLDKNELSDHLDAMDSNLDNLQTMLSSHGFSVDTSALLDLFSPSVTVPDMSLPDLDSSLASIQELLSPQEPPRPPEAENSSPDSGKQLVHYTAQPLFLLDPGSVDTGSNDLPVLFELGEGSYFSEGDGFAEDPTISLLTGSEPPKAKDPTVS
Sequence of CRX (O43186 whole entry): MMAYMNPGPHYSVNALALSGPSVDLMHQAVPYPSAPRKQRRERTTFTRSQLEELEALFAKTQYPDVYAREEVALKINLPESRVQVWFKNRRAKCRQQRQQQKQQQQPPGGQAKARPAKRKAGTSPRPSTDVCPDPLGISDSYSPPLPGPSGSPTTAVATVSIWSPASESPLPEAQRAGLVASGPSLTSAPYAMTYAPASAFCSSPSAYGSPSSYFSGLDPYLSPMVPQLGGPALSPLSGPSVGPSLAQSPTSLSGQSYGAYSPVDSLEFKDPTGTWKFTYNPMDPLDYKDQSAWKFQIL
Sequence of ETV5 (P41161 whole entry): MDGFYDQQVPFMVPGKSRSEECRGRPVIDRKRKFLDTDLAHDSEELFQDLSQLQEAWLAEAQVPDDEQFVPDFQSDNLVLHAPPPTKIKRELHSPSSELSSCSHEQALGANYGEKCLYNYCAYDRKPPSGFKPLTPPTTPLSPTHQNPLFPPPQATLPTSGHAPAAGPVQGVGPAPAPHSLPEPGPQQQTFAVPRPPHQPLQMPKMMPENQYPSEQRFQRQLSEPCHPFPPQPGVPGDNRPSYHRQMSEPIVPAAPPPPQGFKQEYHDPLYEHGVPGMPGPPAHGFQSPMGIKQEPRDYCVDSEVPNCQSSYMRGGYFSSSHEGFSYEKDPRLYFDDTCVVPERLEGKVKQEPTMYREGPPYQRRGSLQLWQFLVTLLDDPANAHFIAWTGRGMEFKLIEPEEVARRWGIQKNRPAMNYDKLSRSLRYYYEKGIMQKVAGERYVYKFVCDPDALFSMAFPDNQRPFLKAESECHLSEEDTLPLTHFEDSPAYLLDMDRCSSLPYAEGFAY
Sequence of ETV6 (P41212 whole entry): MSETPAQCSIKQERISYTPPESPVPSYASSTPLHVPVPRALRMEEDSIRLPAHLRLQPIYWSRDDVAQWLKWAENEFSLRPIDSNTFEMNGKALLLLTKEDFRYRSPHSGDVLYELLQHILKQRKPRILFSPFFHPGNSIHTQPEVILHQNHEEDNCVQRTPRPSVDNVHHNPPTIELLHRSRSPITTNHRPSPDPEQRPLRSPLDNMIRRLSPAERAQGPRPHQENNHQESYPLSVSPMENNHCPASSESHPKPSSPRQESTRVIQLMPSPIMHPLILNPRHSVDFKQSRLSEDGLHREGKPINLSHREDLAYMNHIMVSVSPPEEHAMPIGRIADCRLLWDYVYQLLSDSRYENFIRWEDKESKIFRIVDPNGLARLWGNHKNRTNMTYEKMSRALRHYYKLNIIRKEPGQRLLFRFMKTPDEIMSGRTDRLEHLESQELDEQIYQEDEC
Sequence of ELF4 (Q99607 whole entry): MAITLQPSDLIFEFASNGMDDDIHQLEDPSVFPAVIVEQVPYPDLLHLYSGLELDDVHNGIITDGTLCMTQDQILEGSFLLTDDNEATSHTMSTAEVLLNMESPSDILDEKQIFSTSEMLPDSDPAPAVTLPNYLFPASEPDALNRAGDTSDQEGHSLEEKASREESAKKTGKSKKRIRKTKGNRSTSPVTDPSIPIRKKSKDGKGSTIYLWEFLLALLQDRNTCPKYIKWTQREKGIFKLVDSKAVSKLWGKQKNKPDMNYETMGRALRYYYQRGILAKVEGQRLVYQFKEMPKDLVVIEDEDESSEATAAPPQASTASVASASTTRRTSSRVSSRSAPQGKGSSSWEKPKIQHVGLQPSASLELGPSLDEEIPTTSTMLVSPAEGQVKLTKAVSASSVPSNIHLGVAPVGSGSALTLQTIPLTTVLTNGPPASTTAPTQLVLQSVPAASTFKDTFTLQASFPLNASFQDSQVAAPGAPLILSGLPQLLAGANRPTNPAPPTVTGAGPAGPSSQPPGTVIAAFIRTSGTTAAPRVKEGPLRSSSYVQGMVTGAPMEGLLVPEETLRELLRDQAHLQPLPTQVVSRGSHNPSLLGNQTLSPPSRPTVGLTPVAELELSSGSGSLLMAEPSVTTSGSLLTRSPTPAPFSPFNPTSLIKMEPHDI

In the case of ACTCTG, the binding signal with FEV is 1.27 fold enrichment (6-mer frequency, TF over GST control); in the assay with ETV5 it was 1.27 fold enrichment (6-mer frequency, TF over GST control); with HSF1, 1.12 fold enrichment (6-mer frequency, TF over GST control); with SPIC, 1.51 fold enrichment (6-mer frequency, TF over GST control); in the assay with ELF4, 1.24 fold enrichment (6-mer frequency, TF over GST control); in the assay with ELK4, 1.23 fold enrichment (6-mer frequency, TF over GST control). The binding signal is 1.23 fold enrichment (6-mer frequency, TF over GST control) with ETV2; 1.15 fold enrichment (6-mer frequency, TF over GST control) with ELF3; 1.12 fold enrichment (6-mer frequency, TF over GST control) with CRX; 1.25 fold enrichment (6-mer frequency, TF over GST control) with ETV1; 1.43 fold enrichment (6-mer frequency, TF over GST control) with ERF; 1.28 fold enrichment (6-mer frequency, TF over GST control) in the assay with ETV3L. Further, the binding signal was 1.29 fold enrichment (6-mer frequency, TF over GST control) in the assay with ETS2; 1.16 fold enrichment (6-mer frequency, TF over GST control) with SPDEF; 1.21 fold enrichment (6-mer frequency, TF over GST control) with ETV7; 1.2 fold enrichment (6-mer frequency, TF over GST control) with ELF5; 1.27 fold enrichment (6-mer frequency, TF over GST control) in the assay with ETV3; 1.23 fold enrichment (6-mer frequency, TF over GST control) with ETV6.
